Results published in PubChem BioAssay AID602393 (Broad Institute, 2012).
The whole screen tested about 350,000 compounds, of which about 7,000 (2%) were called active. No stated cut-off is given here; in the data, active means activation above about 40%; inconclusive means no clear call, values can overlap the other calls; inactive means below that. Only a selection was taken, and actives are over-represented in it overall.

Assay: raisers of Bmi1 knock-in reporter signal – mouse ES cells, Bmi1 luciferase knock-in, single point, esBAF inhibitor project, primary screen (AID 602393);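 further: 0% = median of the plate's neutral control wells and 100% = double that signal; a rise in the Bmi1 reporter signal indicates esBAF inhibition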
Settings: 24 h, at 12.5 µM, active compounds read high, 100% = twice the neutral-well signal

SMILES	reporter increase
O=C(NC1CCCC1)c1cc(-c2ccccc2)on1	18.8% (inactive)
C[C@H](CO)N1C[C@H](C)[C@@H](CN(C)Cc2ccccc2)OCCCC[C@H](C)Oc2ccc(NC(=O)Cc3ccccc3)cc2C1=O	1.95% (inactive)
Cc1ccc(C(=O)COC(=O)c2cccc(N3C(=O)c4c(C)nc5ccccc5c4C3=O)c2)cc1C	21.8% (active)
Cc1nc2ccc(NC(=O)c3cccc(S(=O)(=O)N4CCOCC4)c3)cc2s1	7.36% (inactive)
COc1cccc(NC(=O)N(C)C[C@H]2OCc3ccccc3-c3ccccc3C(=O)N([C@H](C)CO)C[C@@H]2C)c1	4.73% (inactive)
C/C=C/c1ccc2c(c1)O[C@@H](CN(C)S(C)(=O)=O)[C@@H](C)CN([C@H](C)CO)S2(=O)=O	-0.163% (inactive)
Cc1nn(CCOc2ccccc2)c(=O)n1-c1ccccc1F	49.4% (active)
O=C(CC(O)(C(F)(F)F)C(F)(F)F)Nc1ccc(Cl)c(Cl)c1	-47.8% (inactive)
Cc1ccc(C(=O)N2CCCc3ccccc32)c(Cl)c1	-0.356% (inactive)
CC(=O)Nc1ccc2c(c1)C(=O)N(C)[C@H]1CC[C@@H](CC(=O)NCC3CC3)O[C@H]1CO2	9.13% (inactive)
COc1ccc(C2CC(c3ccc([N+](=O)[O-])cc3)=NN2C(C)=O)cc1 (centres undefined)	71.3% (active)
O=C(CSCc1cccs1)N1CCCC1	33.4% (inactive)
COc1cccc(NC(=O)N[C@@H]2C=C[C@H](CC(=O)NCc3ccccn3)O[C@H]2CO)c1	-1.55% (inactive)
C/C(=N\Nc1nncc2ccccc12)c1ccc(Cl)c([N+](=O)[O-])c1	50.9% (active)
O=C(Nc1cccc2ccccc12)c1onc2c1CCCC2	68.2% (active)
Cc1ccc(C)c(S(=O)(=O)N2CCCOC2CNC(=O)C(=O)NC2CCCCC2)c1 (centres undefined)	51.3% (active)
CO[C@@H]1CN(C)C(=O)c2cc(NC(=O)C3CCCC3)ccc2OC[C@@H](C)N(Cc2ccc(F)cc2)C[C@H]1C	8.36% (inactive)
O=C(Cc1ccncc1)N[C@H]1CC[C@H](CCn2cc(-c3ccccc3F)nn2)O[C@@H]1CO	12.7% (inactive)
COc1cccc(C(=O)Nc2nnc(S(=O)(=O)N(C)c3ccccc3)s2)c1	3.61% (inactive)
C[C@@H]1CN([C@H](C)CO)C(=O)c2cc(NC(=O)CCCN(C)C)ccc2O[C@@H](C)CCCCO[C@@H]1CN(C)Cc1ccncc1	1.15% (inactive)
O=C(CN1C(=O)COc2ccc(Cl)cc21)Nc1ccc(N2CCOCC2)cc1	-1.03% (inactive)
CCOc1ccc2c(c1)C(c1ccc(C)cc1)=NNC(c1ccc(C)cc1)=N2	67.3% (active)
O=C(COc1ccc([N+](=O)[O-])cc1Cl)Nn1cnnc1	-5.37% (inactive)
Cc1ccc(S(=O)(=O)N(C)C[C@@H]2OCCCC[C@@H](C)Oc3ccc(NC(=O)Nc4ccc(C(F)(F)F)cc4)cc3C(=O)N([C@@H](C)CO)C[C@@H]2C)cc1	1.3% (inactive)
COc1ccc(C(C)(O)c2nc(-c3cc(F)cc(F)c3)cs2)cc1 (centres undefined)	-4.23% (inactive)
O=C(CN1CCOCC1)NCC[C@@H]1CC[C@@H](NC(=O)Nc2ccccc2)[C@H](CO)O1	-0.967% (inactive)
Cc1cc(CN(C)C(=O)c2cc(COc3ccc(C)c(C)c3)on2)n[nH]1	13.8% (inactive)

SMILES	reporter increase
C[C@H]1CCCCO[C@H](CN(C)C(=O)NC2CCCCC2)[C@@H](C)CN([C@@H](C)CO)C(=O)c2cc(NC(=O)Nc3ccc4c(c3)OCO4)ccc2O1	44.8% (active)
CCC(=O)N[C@H]1CC[C@@H](CC(=O)NCc2cc(F)cc(F)c2)O[C@@H]1CO	0.353% (inactive)
Cc1cc(/C=C2/SC(=O)N(CC(=O)OC(C)C)C2=O)c(C)n1C	83.5% (active)
O=C(CNC(=O)c1cccs1)N/N=C/c1cccc(Br)c1	-3.05% (inactive)
CN1C(=O)c2cc(NC(=O)c3cscn3)ccc2OC[C@H]2O[C@@H](CC(=O)NCC3CC3)CC[C@H]21	1.7% (inactive)
C[C@H](CO)N1C[C@H](C)[C@@H](CN(C)C(=O)Nc2ccc3c(c2)OCO3)OCCCC[C@H](C)Oc2ccc(NC(=O)Nc3ccc4c(c3)OCO4)cc2C1=O	45% (active)
C[C@@H]1CN([C@H](C)CO)C(=O)c2cc(-c3ccccc3F)cnc2O[C@H]1CN(C)C(=O)NC1CCCCC1	-2.88% (inactive)
CCOC(=O)CC1(NC(=O)c2cc(COc3cncc(Cl)c3)on2)CCCCC1	2.06% (inactive)
COc1ccc(NC(=O)N(C)C[C@@H]2OCCCC[C@H](C)Oc3ccc(NS(=O)(=O)c4cn(C)cn4)cc3C(=O)N([C@@H](C)CO)C[C@@H]2C)cc1	1.74% (inactive)
COc1ccc(Cl)cc1NC(=O)CN(C)CC(=O)Nc1ccc2c(c1)OCO2	0.413% (inactive)
C[C@@H]1CCCCO[C@@H](CN(C)C(=O)c2ccccc2)[C@@H](C)CN([C@@H](C)CO)C(=O)c2cc(NS(=O)(=O)c3ccccc3)ccc2O1	12.6% (inactive)
Cc1ccc(OCC(=O)NCCCNC(=O)c2cccnc2)cc1C	-1.38% (inactive)
COc1ccc2nc(N3C(=O)C(O)=C(C(=O)c4ccco4)C3c3ccco3)sc2c1 (centres undefined)	-10.8% (inactive)
CNC(=O)c1csc(-c2ccccc2)n1	13.5% (inactive)
CCCNC(=O)C[C@H]1CC[C@H]2[C@@H](COC[C@H](O)CN2C(=O)CC)O1	5.31% (inactive)
Cc1nn2c(=O)cc(COC(=O)c3ccc(NC(=O)C(C)(C)C)cc3)nc2s1	2.43% (inactive)
O=C(Cc1ccncc1)NCC[C@H]1CC[C@H](NC(=O)C2CC2)[C@H](CO)O1	-2.52% (inactive)
Cc1cc(=O)c2ccc(NC(=O)c3ccccc3)cc2[nH]1	1.23% (inactive)
COc1ccc(NC(=O)Nc2ccc3c(c2)C(=O)N([C@@H](C)CO)C[C@@H](C)[C@@H](CN(C)C(=O)Nc2ccc(F)cc2)OCCCC[C@@H](C)O3)cc1	4.33% (inactive)
Cc1ccc(NC(=O)NC2CCCCC2)cc1S(=O)(=O)N1CCOCC1	-1.63% (inactive)
O=C(Nc1ccc2c(c1)OCCO2)C(C1CC1)N1CCC(Cc2ccccc2)CC1 (centres undefined)	-12.5% (inactive)
O=C(C[C@H]1C=C[C@H](NS(=O)(=O)c2ccc(F)cc2)[C@H](CO)O1)NCc1ccncn1	0.952% (inactive)
CCOC(=O)c1cc(-c2sc(NC(=O)c3ccccc3)nc2C)n(Cc2ccccc2)n1	56% (active)
Nc1ncc(-c2cc3ccccc3oc2=O)s1	47.3% (active)
C[C@@H]1CCCCO[C@H](CN(C)C(=O)Cc2ccccc2)[C@@H](C)CN([C@@H](C)CO)C(=O)c2cc(NC(=O)c3ccccc3)ccc2O1	-0.116% (inactive)
CO[C@H]1CN(C)C(=O)c2ccc(NS(=O)(=O)c3cn(C)cn3)cc2OC[C@@H](C)N(CC2CC2)C[C@H]1C	-8.79% (inactive)
Cc1ccccc1-c1nnn(CC(=O)c2ccc(S(=O)(=O)N3CCCC3)cc2)n1	5.35% (inactive)
